Results published in PubChem BioAssay (NCATS).
Results filed as inconclusive are left out. A call without a number means that no potency is given here. Activity calls are given as the source filed them. Calls come from the whole dose curve; as a rule, active = well fitted inhibition curve with a large enough effect; inconclusive = small, poorly fitted or top-dose-only effect; inactive = flat fitted curve, though single readings scatter.

The molecules below were run on PC49 (assay: qHTS profiling for inhibitors of Plasmodium falciparum proliferation (AID 504749; note: nearly all actives have a fitted effect of over 60% in size)). Settings: P. falciparum in erythrocytes, SYBR Green DNA, 72 h; series mostly up to 28.7 µM.
Procedure, shortened: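 P. falciparum-infected erythrocytes (0.3% parasitemia, 2.5% hematocrit) incubated with compound 72 h at 37 C, 5% CO2. Parasite DNA detected by SYBR Green after lysis, overnight at room temperature; normalised to 0.29 uM artemisinin and DMSO.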
Potency is the fitted concentration of half-maximal effect.

Compound	Potency
NCCS(=O)(=O)O	inactive
CC(C)Cc1ccc(C(C)C(=O)O)cc1 (configuration not stated)	inactive
CC(C)NCC(O)c1ccc(O)c(O)c1 (configuration not stated)	inactive
NC(=O)OCC(COC(N)=O)c1ccccc1	inactive
N[C@@H](Cc1c[nH]c2ccc(O)cc12)C(=O)O	inactive
Cc1cnc(C(=O)NCCc2ccc(S(=O)(=O)NC(=O)NC3CCCCC3)cc2)cn1	inactive
CCOC(=O)C(C)(C)Oc1ccc(Cl)cc1	inactive
CS(=O)(=O)Nc1ccc([N+](=O)[O-])cc1Oc1ccccc1	inactive
CC(C)(C)C(=O)Oc1ccc(S(=O)(=O)Nc2ccccc2C(=O)NCC(=O)O)cc1	inactive
C[C@](N)(Cc1ccc(O)c(O)c1)C(=O)O	inactive
Clc1ccc2nsnc2c1NC1=NCCN1	inactive
Cn1cnc2c1c(=O)[nH]c(=O)n2C	inactive
CC(C)C(=O)Nc1ccc([N+](=O)[O-])c(C(F)(F)F)c1	inactive
COc1ccccc1OCC(O)CN1CCN(CC(=O)Nc2c(C)cccc2C)CC1 (configuration not stated)	inactive
COc1ccc2[nH]cc(CCNC(C)=O)c2c1	inactive
Cn1c(=O)c2c(ncn2C)n(C)c1=O	inactive
COC(=O)Nc1nc2ccc(C(=O)c3cccs3)cc2[nH]1	inactive
Clc1ccccc1C(c1ccccc1)(c1ccccc1)n1ccnc1	1000 nM (active)
Nc1nc2c(ncn2COC(CO)CO)c(=O)[nH]1	inactive

Compound	Potency
NCCCCCC(=O)O	inactive
Cc1cc(C(C)(C)C)c(O)c(C)c1CC1=NCCN1	inactive
Nc1nnc(-c2cccc(Cl)c2Cl)c(N)n1	inactive
CCOC(=O)c1ncn2c1CN(C)C(=O)c1cc(F)ccc1-2	inactive
CN(C)c1nc(N(C)C)nc(N(C)C)n1	inactive
NS(=O)(=O)c1cc2c(cc1Cl)NCNS2(=O)=O	inactive
CN1CCN2c3ccccc3Cc3ccccc3C2C1 (configuration not stated)	inactive
Cc1cn([C@H]2C[C@H](N=[N+]=[N-])[C@@H](CO)O2)c(=O)[nH]c1=O	inactive
CN(C)C(=N)N=C(N)N	inactive
CC[N+](CC)(CC)CCOc1cccc(OCC[N+](CC)(CC)CC)c1OCC[N+](CC)(CC)CC	inactive
Cc1ccc(C(=O)Nc2ccc(S(=O)(=O)O)c3cc(S(=O)(=O)O)cc(S(=O)(=O)O)c23)cc1NC(=O)c1cccc(NC(=O)Nc2cccc(C(=O)Nc3cc(C(=O)Nc4ccc(S(=O)(=O)O)c5cc(S(=O)(=O)O)cc(S(=O)(=O)O)c45)ccc3C)c2)c1	inactive
NC(=O)NO	inactive
CN1C(C(=O)Nc2ccccn2)=C(O)c2ccccc2S1(=O)=O	inactive
COc1cc2c(c(OC)c1OC)-c1ccc(OC)c(=O)cc1[C@@H](NC(C)=O)CC2	inactive
Cc1cn([C@H]2C=C[C@@H](CO)O2)c(=O)[nH]c1=O	inactive
CS(=O)(=O)CCNCc1ccc(-c2ccc3ncnc(Nc4ccc(OCc5cccc(F)c5)c(Cl)c4)c3c2)o1	inactive
CCCNCC(O)COc1ccccc1C(=O)CCc1ccccc1 (configuration not stated)	316 nM (active)
CC(=O)OCC(CCn1cnc2cnc(N)nc21)COC(C)=O	inactive
